For part of these data: Measured potencies and affinities stand elsewhere. The source made the active and inactive calls.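 Rule for the calls, unless noted: active = hit in primary screen, with calcium signal over 5 SD above buffer well mean in both duplicates; inactive = the rest.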

In assay [1] the test system is TRPC4 beta (transient receptor potential cation channel C4), mouse. Description: activators of mouse TRPC4 channel, confirmation, cell-based, Fluo4 calcium, HEK293 TRPC4beta/mu-opioid, duplicates, 10 µM (AID 2426;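 active = fluorescence ratio normalized to control raised more than 50% in primary screen plus both repeat runs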;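 for activation: percent rise of integrated ratio over buffer wells lacking compound which define 0%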). Conditions: Fluo4 calcium fluorescence, at 10 µM; active compounds read high.
For assay [2], the system named is transient receptor potential cation channel C4 beta (TRPC4), mouse. Description: activators of mouse TRPC4 channel, confirmation, cell-based, second round, Fluo4, HEK293 TRPC4beta/mu-opioid, 1 µM (AID 2461;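 active = primary screen active and over 50% activation in each of two duplicate runs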;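 for activation: 0% = wells without test compound as baseline of integrated fluorescence ratio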). Conditions: Fluo4 calcium fluorescence, at 1 µM; active compounds read high.
The subject of assay [3] is TRPC4 (transient receptor potential cation channel C4 beta), mouse. Description: positive allosteric modulators of mouse TRPC4, confirmation, cell-based, second round, Fluo-4, HEK293 TRPC4beta/mu-opioid, 1 µM (AID 2554;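 active = primary screen hit whose fluorescence ratio, in both repeats, exceeds the weak agonist control mean by 3 SD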). To be noted: DAMGO EC20, Fluo-4 calcium flux, at 1 µM; active compounds read high. In general terms: A change in cytosolic calcium serves as a functional read-out for many receptors and channels.

Assay [4] deals with TRPC4 beta (transient receptor potential cation channel C4), mouse. Description: positive allosteric modulators of mouse TRPC4, confirmation, cell-based, Fluo-4, HEK293 TRPC4beta/mu-opioid (AID 2555;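 active = primary screen hit whose calcium fluorescence ratio, in both repeats, exceeds the weak agonist control mean by 3 SD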). Conditions: DAMGO EC20, Fluo-4 calcium flux, at 10 µM; active compounds read high.
Assay [5] addresses Short transient receptor potential channel 4 (Mus musculus) (UniProt Q9QUQ5). Description: inhibitors of mouse TRPC4 channel, confirmation, cell-based, Fluo4, HEK293 TRPC4beta/mu-opioid (AID 2636;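 active = calcium signal cut by more than 3 SD below the full-agonist control yet still positive, in both repeats and the earlier primary screen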). To be noted: DAMGO, Fluo4 calcium flux, at 10 µM; active compounds read high.
The target is the same in assay [6]. Description: inhibitors of mouse TRPC4 channel, confirmation, cell-based, second round, Fluo4, HEK293 TRPC4beta/mu-opioid, 1 µM (AID 2637;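 active = calcium signal ratio cut to more than 3 SD under the fully stimulated control mean yet still positive, in both repeats and the primary screen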). To be noted: Fluo4 calcium flux, DAMGO, at 1 µM; active compounds read high.
The target is the same in assay [7]. Description: TRPC4 positive allosteric modulators, dose response, cell-based, HEK293 TRPC4/mu-opioid, Fluo-4 calcium, EC20 DAMGO (AID 434941;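 active = earlier screen potentiator hit that boosts the TRPC4 ion channel at some dose, with a dose response; inactive = no potentiation, no dose response, or not a prior hit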;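 note: calcium entry triggered by an EC20 dose of DAMGO at the co-expressed mu-opioid receptor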).
The target is the same in assay [8]. The assay can be described thus: mouse TRPC4 channel inhibitors, dose response, cell-based, HEK293 TRPC4/mu-opioid, Fluo-4 calcium (AID 434942;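 active = primary screen inhibitor hit that blocks the TRPC4 channel at some tested dose, yielding a dose curve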).
Assay [9] concerns the target Short transient receptor potential channel 6 (Mus musculus) (UniProt Q61143). The assay can be described thus: inhibition of mouse TRPC6 channel, confirmation, selectivity assay for TRPC4 inhibitor project, cell-based, HEK293, membrane potential dye, duplicate (AID 434948;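 active = active in primary screen and both duplicates, each dropping signal beyond three positive-control SD with fluorescence still positive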). Conditions: HEK293 TRPC6, membrane potential dye fluorescence, at 10 µM, stimulated with maximal-effect acetylcholine; active compounds read high.

Assay [10] has the same target. The assay can be described thus: activation of mouse TRPC6 channel, confirmation, selectivity assay for TRPC4 activator project, cell-based, HEK293, membrane potential dye, duplicate (AID 434950;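 active = membrane potential signal rise above negative control mean plus 3 SD in both duplicates, also active in the earlier TRPC4 screen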;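 for activation: 0% = buffer only wells and 100% = acetylcholine maximal-effect wells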). Conditions: HEK293 TRPC6, membrane potential fluorescence, at 10 µM; active compounds read high.
Assay [11] has the same target. Description: TRPC6 potentiation by TRPC4 potentiator hits, confirmation, selectivity assay for TRPC4 potentiator project, HEK293 cells, membrane potential dye, duplicate (AID 434952;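 active = compound raising the membrane signal above positive-control mean plus 3 SD in both repeats, and a primary screen hit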). Conditions: HEK293 TRPC6, membrane potential dye fluorescence, at 10 µM, maximal acetylcholine added after compound; active compounds read high.
The target in assay [12] is Short transient receptor potential channel 4 (Mus musculus) (UniProt Q9QUQ5). Description: calcium flux activators in TRPC4/5HT1a cells, counter-screen for TRPC4 activator project, cell-based, second counter screen, HEK293 TRPC4/5HT1a, Fluo-4 (AID 434977;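 active = calcium signal rise above buffer-control mean plus 5 SD in both duplicates, and also a hit in the primary screen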;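 for activation: plate controls were assay buffer for no effect and maximal serotonin response for full effect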). To be noted: Fluo-4 calcium flux, at 10 µM; active compounds read high.
The nature of assay [13]: calcium flux inhibitors in TRPC4/5HT1a cells, confirmation, counter-screen for TRPC4 inhibitor project, cell-based, second counter screen, HEK293 TRPC4/5HT1a, Fluo-4 (AID 434978;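 active = primary screen active whose calcium signal fell more than 3 SD beyond the full-serotonin control mean in both duplicate plates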;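 note: serotonin given first at submaximal then at maximal dose after compound preincubation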). To be noted: Fluo-4 calcium flux, at 10 µM, serotonin added to trigger calcium flux; active compounds read high.
The test system of assay [14] is TRPC4 (mouse), co-expressed with 5HT1a in HEK293. The assay can be described thus: calcium flux potentiators in TRPC4/5HT1a cells, confirmation, counter-screen for TRPC4 potentiator project, cell-based, second counter screen, HEK293 TRPC4/5HT1a, Fluo-4 (AID 434979;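 active = signal rise over 3 SD above mean of control wells given weak agonist, in both repeats and first screen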). Conditions: Fluo-4 calcium flux, at 10 µM, serotonin added at its EC20 dose; active compounds read high.
The nature of assay [15]: calcium flux activation in mu-opioid HEK293 cells, confirmation, counter-screen for TRPC4 activator project, cell-based, HEK293 mu-opioid receptor line (AID 449723).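 Note: counter screen cells carry the mu-opioid receptor alone and lack TRPC4.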 Conditions: Fluo-4 calcium fluorescence, at 10 µM; active compounds read high.
Assay [16] in a line: calcium flux enhancement in mu-opioid HEK293 cells, confirmation, counter-screen for TRPC4 allosteric potentiator project, cell-based, HEK293 mu-opioid receptor line (AID 449724;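 active = calcium signal rise more than 3 SD above the low-dose agonist control mean, in both duplicate plates and the primary screen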;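 note: HEK293 cells carrying mu-opioid receptor only with no TRPC4 channel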). Conditions: Fluo-4 calcium flux, at 10 µM, compound added before EC20 DAMGO stimulus; active compounds read high.

Short transient receptor potential channel 6 (Mus musculus), sequence (Q61143 whole entry, looked up): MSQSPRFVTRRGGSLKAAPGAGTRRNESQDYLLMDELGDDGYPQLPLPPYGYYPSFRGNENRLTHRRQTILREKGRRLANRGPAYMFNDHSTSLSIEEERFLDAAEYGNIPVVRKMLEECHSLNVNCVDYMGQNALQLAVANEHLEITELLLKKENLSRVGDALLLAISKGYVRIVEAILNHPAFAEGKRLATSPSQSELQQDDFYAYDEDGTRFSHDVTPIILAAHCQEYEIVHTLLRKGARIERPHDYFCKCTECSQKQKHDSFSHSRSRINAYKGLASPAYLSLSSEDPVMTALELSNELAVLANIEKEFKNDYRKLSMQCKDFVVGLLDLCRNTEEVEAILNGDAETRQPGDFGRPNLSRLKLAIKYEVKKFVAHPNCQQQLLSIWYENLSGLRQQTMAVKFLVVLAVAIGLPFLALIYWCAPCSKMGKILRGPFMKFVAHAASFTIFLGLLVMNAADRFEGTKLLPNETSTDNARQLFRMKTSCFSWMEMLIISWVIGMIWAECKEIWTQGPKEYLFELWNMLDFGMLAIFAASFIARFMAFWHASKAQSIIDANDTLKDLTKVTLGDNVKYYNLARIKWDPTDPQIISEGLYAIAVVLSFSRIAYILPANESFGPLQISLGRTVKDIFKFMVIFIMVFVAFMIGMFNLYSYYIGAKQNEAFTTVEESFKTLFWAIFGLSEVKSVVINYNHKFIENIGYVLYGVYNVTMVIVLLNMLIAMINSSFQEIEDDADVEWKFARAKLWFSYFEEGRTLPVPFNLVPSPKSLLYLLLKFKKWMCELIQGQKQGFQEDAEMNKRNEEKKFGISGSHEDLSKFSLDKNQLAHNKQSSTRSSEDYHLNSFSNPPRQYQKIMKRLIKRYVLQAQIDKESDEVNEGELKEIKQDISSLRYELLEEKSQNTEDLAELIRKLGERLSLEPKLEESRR
Short transient receptor potential channel 4 (Mus musculus), sequence (Q9QUQ5 whole entry, looked up): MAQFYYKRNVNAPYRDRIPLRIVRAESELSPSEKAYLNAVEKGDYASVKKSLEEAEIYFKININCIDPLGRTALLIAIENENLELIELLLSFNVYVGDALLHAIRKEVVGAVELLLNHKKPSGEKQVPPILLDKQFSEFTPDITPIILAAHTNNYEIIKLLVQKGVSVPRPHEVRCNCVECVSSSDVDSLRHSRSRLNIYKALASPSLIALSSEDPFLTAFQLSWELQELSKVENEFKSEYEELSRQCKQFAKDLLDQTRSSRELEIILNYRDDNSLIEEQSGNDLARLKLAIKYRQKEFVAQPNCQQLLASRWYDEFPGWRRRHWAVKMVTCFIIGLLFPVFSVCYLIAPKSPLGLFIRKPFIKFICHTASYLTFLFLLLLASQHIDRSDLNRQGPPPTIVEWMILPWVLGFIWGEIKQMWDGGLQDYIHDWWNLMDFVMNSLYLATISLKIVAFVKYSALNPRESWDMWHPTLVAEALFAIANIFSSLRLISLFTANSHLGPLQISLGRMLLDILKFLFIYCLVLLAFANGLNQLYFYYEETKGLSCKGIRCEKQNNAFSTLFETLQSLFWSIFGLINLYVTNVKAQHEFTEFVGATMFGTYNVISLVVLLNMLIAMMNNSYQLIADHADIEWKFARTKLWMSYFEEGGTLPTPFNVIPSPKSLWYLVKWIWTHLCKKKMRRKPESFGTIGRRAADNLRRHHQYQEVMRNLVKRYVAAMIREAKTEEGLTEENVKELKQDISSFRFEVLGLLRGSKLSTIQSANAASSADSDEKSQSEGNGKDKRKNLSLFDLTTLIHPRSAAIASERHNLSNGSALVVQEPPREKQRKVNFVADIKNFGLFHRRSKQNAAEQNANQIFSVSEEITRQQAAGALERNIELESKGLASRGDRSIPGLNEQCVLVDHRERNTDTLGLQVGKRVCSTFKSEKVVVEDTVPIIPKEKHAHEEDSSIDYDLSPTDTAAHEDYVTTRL

Regarding `O=C(O)C1C2C=CC(C2)C1C(=O)NC1CCN(Cc2ccccc2)CC1` (stereo not given), the activation in [1] was 155% (active); in assay [10] it was 32% (active); in [12], 44.3% (active). Also, the result in assay [2], in assay [3], in assay [4], in assay [5], in assay [6] and in [7] was inactive. For the same compound, the result in assay [8], in assay [9], in [11], in [13], in assay [14] and in assay [15] was inactive. The result in assay [16] was inactive.
On to `COc1ccc(C(=O)C2CCCN(Cc3ccc(Sc4nncn4C)o3)C2)cc1F` (stereo not given), for which the activation in assay [1] is 164% (active); in assay [2] it was 87% (active); in assay [10] it was 36% (active); in assay [12], 9.87% (active). Further, the outcome in [3], in [4], in [5], in assay [6], in assay [7] and in assay [8] was inactive. Besides, the compound was classed as inactive in [9], in assay [11], in [13], in assay [14], in [15] and in assay [16].
Consider `COc1ccc(C(CNC(=O)c2cc(C)on2)N(C)C)cc1` (stereo not given), for which the figures for the activation in assay [1] and in assay [10] were 199% (active) and 27.5% (active), respectively. Further, the outcome in assay [2], in assay [3], in assay [4], in assay [5], in [6] and in [7] was inactive. Moreover, the result in [8], in assay [9], in assay [11], in assay [12], in assay [13] and in [14] was inactive. Further, the result in assay [15] and in [16] was inactive.
For the compound `CCN1CCN(c2ccc(S(=O)(=O)N3CCOCC3)cc2NC(=O)c2ccccc2SC)CC1`, the activation in assay [1] was 316% (active); in [2] it was 110% (active); in [12], 81.4% (active). Further, the outcome in [3], in [4], in [5], in assay [6], in assay [7] and in assay [8] was inactive. The result in assay [9], in assay [10], in [11], in assay [13], in [14] and in assay [15] was inactive. For the same compound, the outcome in assay [16] was inactive.
For the compound `Cc1cc2nc3s/c(=C/c4ccc(-c5ccccc5C(=O)O)o4)c(=O)n3c2cc1C`, the activation was 177% (active) in [1], 675% (active) in assay [10], 112% (active) in [12] and 136% (active) in assay [15]. Moreover, the result in assay [2], in assay [3], in assay [4], in assay [5], in assay [6] and in assay [7] was inactive. The result in [8], in assay [9], in assay [11], in assay [13], in [14] and in assay [16] was inactive.
`COc1ccc(C(CNC(=O)c2ccccc2SC)N(C)C)cc1` (stereo not given): the activation in assay [1] was 99% (active); in [10], 56% (active). For the same compound, the result in assay [2], in assay [3], in [4], in assay [5], in [6] and in assay [7] was inactive. For the same compound, the outcome in assay [8], in [9], in assay [11], in assay [12], in assay [13] and in assay [14] was inactive. The outcome in assay [15] and in [16] was inactive.
Take `CN(C)CCCN(C(=O)c1ccc(S(=O)(=O)N2CCc3ccccc32)cc1)c1nc2ccc(F)cc2s1`: the activation in assay [1] was 79% (active). In addition, the outcome in assay [2], in assay [3], in [4], in [5], in assay [6] and in [7] was inactive. The result in [8], in assay [9], in [10], in assay [11], in assay [12] and in assay [13] was inactive. Further, the result in [14], in assay [15] and in assay [16] was inactive.
For the compound `CCN1CCN(c2ccc(S(=O)(=O)N3CCCCC3)cc2NC(=O)CC(C)c2ccccc2)CC1` (stereo not given), the activation in assay [1] was 140% (active). Besides, the outcome in [2], in assay [3], in assay [4], in [5], in assay [6] and in assay [7] was inactive. The result in [8], in assay [9], in [10], in assay [11], in assay [12] and in assay [13] was inactive. In addition, the result in assay [14], in assay [15] and in assay [16] was inactive.
As to `COc1cccc(CN2CCNC(=O)C2CC(=O)N(C)CCc2ccccn2)c1` (stereo not given), the activation in assay [1] was 186% (active); in [2], 92% (active); in assay [12] it was 39% (active). The outcome in [3], in assay [4], in [5], in assay [6], in assay [7] and in [8] was inactive. The call in assay [9], in [10], in assay [11], in [13], in assay [14] and in [15] was inactive. Moreover, in assay [16], the result was inactive.
In the case of `O=C(CN1CCN(c2ncc(C(F)(F)F)cc2Cl)CC1)N1CCN(c2ncc(C(F)(F)F)cc2Cl)CC1`, the results for the activation in assay [1] and in [12] were 128% (active) and 42% (active), respectively. Besides, the result in assay [2], in assay [3], in [4], in assay [5], in [6] and in assay [7] was inactive. The result in assay [8], in [9], in assay [10], in assay [11], in [13] and in assay [14] was inactive. The result in assay [15] and in assay [16] was inactive.
For the compound `COC(=O)c1ccc(N2CCN(C)CC2)c(NC(=O)c2cccs2)c1`, the activation in assay [1] was 138% (active); in assay [12] it was 52.7% (active); in [15] it was 15.6% (active). In addition, the result in assay [2], in assay [3], in [4], in assay [5], in assay [6] and in assay [7] was inactive. Moreover, the result in [8], in [9], in assay [10], in [11], in [13] and in assay [14] was inactive. Moreover, the result in assay [16] was inactive.
As to `CCOC(=O)c1ccc(NC(=O)NCCc2cnc[nH]2)cc1`, the activation was 147% (active) in assay [1], 136% (active) in assay [2], 38% (active) in [10] and 90.7% (active) in assay [12]. In addition, the outcome in assay [3], in assay [4], in assay [5], in assay [6], in assay [7] and in assay [8] was inactive. The compound was classed as inactive in assay [9], in [11], in assay [13], in assay [14], in assay [15] and in [16].
For `COc1ccc(CNCc2cn(-c3cccc(F)c3)nc2-c2ccc(C)o2)cc1`, the activation in [1] was 156% (active); in [15], 12.4% (active). Also, the outcome in assay [2], in [3], in [4], in [5], in assay [6] and in [7] was inactive. Further, the outcome in [8], in assay [9], in assay [10], in assay [11], in assay [12] and in [13] was inactive. Besides, the result in [14] and in assay [16] was inactive.
With `Cc1sc2ncnc(NCC(c3ccco3)N3CCCC3)c2c1C` (stereo not given), the values for the activation in assay [1], in assay [2] and in assay [12] were 143% (active), 178% (active) and 78.8% (active), respectively. Besides, the outcome in assay [3], in assay [4], in assay [5], in assay [6], in assay [7] and in assay [8] was inactive. Moreover, the compound was classed as inactive in [9], in [10], in assay [11], in [13], in assay [14] and in assay [15]. Moreover, the result in assay [16] was inactive.
For `O=C(NCCc1ccccn1)c1ccc(COc2ccccc2)o1`, the result in [1], in [2], in assay [3], in assay [4], in assay [5] and in assay [6] was inactive. For the same compound, the outcome in assay [7], in [8], in assay [9], in [11], in [13] and in assay [14] was inactive. In addition, the result in [15] and in [16] was inactive. The activation in [10] was 35% (active); in [12], 58.4% (active).

These data come from PubChem BioAssay.
